{"source": "PubChem BioAssay AID651812", "about": "(National Center for Advancing Translational Sciences (NCATS), 2012)", "note": "In all, about 2,100 compounds went through this assay and about 650 (31%) were called active. Another 16% or so got no clear call; they are omitted. The list shows a part of the results. Unmarked numbers belong to inactive results. The call rests on the fitted dose curve; in most records, active means well fitted inhibition curve with a large enough effect; inconclusive means small, poorly fitted or top-dose-only effect; inactive means flat fitted curve, though single readings scatter. Potency means the concentration at half of the fitted maximal effect."}
{"assay": "qHTS for inhibitors of Vif-A3G interactions: Cherry picks; further: nearly all actives have a fitted effect of over 80% in size; on activity, negative = fluorescence increase: % of control where 0% means no effect", "conditions": "HeLa A3G-eYFP + Vif (tagged APOBEC3G with the HIV-1 protein that degrades it), 24 h; Potency: eYFP fluorescence increase; series mostly up to 36.9 µM; activity, negative = fluorescence increase: at the top concentration", "procedure,_shortened": "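Cherry-picked compounds tested at several concentrations on A3G-eYFP/Vif HeLa cells for 24 hours; loss of Vif-driven degradation read as eYFP fluorescence by cytometric plate imaging, 488 nm excitation, 500-530 nm emission.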"}
{"smiles": "Cc1ccc(C(=O)NC(=C(Cl)Cl)S(=O)(=O)c2ccccc2)cc1", "activity, negative = fluorescence increase": "-9.1%"}
{"smiles": "O=C(Cc1nc2ccccc2[nH]c1=O)c1ccc(Cl)cc1", "Potency": "20.6 µM (active)"}
{"smiles": "Cc1c(N=C2N=C(NC(=O)c3cccs3)c3ccccc32)c(=O)n(-c2ccccc2)n1C", "Potency": "14 µM (active)"}
{"smiles": "CO/N=C/c1ccc(OC)c(Oc2nc(OC)cc(OC)n2)c1", "activity, negative = fluorescence increase": "-8.03%"}
{"smiles": "CNc1ccc(/C=C/c2ccnc3ccccc23)cc1", "Potency": "18.4 µM (active)"}
{"smiles": "O=[N+]([O-])c1ccccc1SNc1ccccc1", "activity, negative = fluorescence increase": "-7.17%"}
{"smiles": "Cn1cc(/C=C/c2ccc3ccccc3n2)c2ccccc21", "Potency": "20.6 µM (active)"}
{"smiles": "Cc1nc(NC(=O)/C=C/c2ccco2)sc1C", "activity, negative = fluorescence increase": "-4.83%"}
{"smiles": "Cc1cc(C(=O)N/N=C/c2ccc3c(c2)OCO3)c2ccccc2n1", "activity, negative = fluorescence increase": "-8.89%"}
{"smiles": "N#Cc1c(-c2ccc(F)cc2)c(-c2ccc(F)cc2)nn(CCO)c1=O", "Potency": "12.5 µM (active)"}
{"smiles": "O=C(N/N=C/c1ccc([N+](=O)[O-])o1)c1cn2ccc3ccccc3c2n1", "activity, negative = fluorescence increase": "-24.5%"}
{"smiles": "CN(C)CCCNc1cc(N2CCN(C3CCCCC3)CC2)c2noc3c2c1C(=O)c1ccccc1-3", "Potency": "20.6 µM (active)"}
{"smiles": "Oc1sc(C=Nc2ccc(F)cc2)c2ccccc12", "Potency": "2.91 µM (active)"}
{"smiles": "O=C(Cn1ncc(Cl)c(Cl)c1=O)NCC1CCCCC1", "activity, negative = fluorescence increase": "-8.17%"}
{"smiles": "CN(C)c1ccc(/C=C2\\SC(=S)N(Nc3ncc(C(F)(F)F)cc3Cl)C2=O)cc1", "Potency": "3.66 µM (active)"}
{"smiles": "CC(=O)Nc1cccc(-c2ccnc3c2CC(C(=O)NCc2ccco2)O3)c1", "note": "(configuration not stated)", "activity, negative = fluorescence increase": "-4.86%"}
{"smiles": "Cc1c(/C=N\\NC(=O)c2cc3ccccc3o2)c2ccccc2n1C", "activity, negative = fluorescence increase": "-6.08%"}
{"smiles": "C(=Cc1c[nH]c2ccccc12)c1ccc2ccccc2n1", "Potency": "20.6 µM (active)"}
{"smiles": "Cc1ccc(NC(=O)Cn2ncc(Cl)c(Cl)c2=O)cc1S(=O)(=O)N1CCCCC1", "activity, negative = fluorescence increase": "-4%"}
{"smiles": "COc1cccc(NC(=O)c2sc3nc(C)c(C(=O)Nc4ccc(C)cc4C)c(-c4ccco4)c3c2N)c1", "activity, negative = fluorescence increase": "-28.7% [at 46.1 µM]"}
{"smiles": "COc1ccccc1N(C)S(=O)(=O)c1ccc(C(=O)OCC(=O)N2CCC2)cc1", "activity, negative = fluorescence increase": "-5.51%"}
{"smiles": "O=C(NCc1cccnc1)c1cccc(NS(=O)(=O)c2ccc(Br)cc2)c1", "activity, negative = fluorescence increase": "-0.847%"}
{"smiles": "CCN(CCCN(C)C)c1ccc(/C=C/c2ccnc3ccccc23)cc1", "Potency": "18.4 µM (active)"}
{"smiles": "CCc1cc[n+](-c2nc3ccccc3nc2[N-]S(=O)(=O)c2ccc(Br)s2)cc1", "Potency": "20.6 µM (active)"}
{"smiles": "CCN(CC)c1ccc(/C=N/NC(=O)c2ccco2)c(O)c1", "activity, negative = fluorescence increase": "-14.9%"}
{"smiles": "COc1ccc(-c2cnnc(N/N=C/c3ccc(O)c(OC)c3)n2)cc1", "activity, negative = fluorescence increase": "-16.7%"}
{"smiles": "Cc1c(C(=O)Nc2ccc(C(C)C)cc2)sc2nc3n(c(=O)c12)CCC3", "activity, negative = fluorescence increase": "-1.38% [at 46.1 µM]"}
{"smiles": "CC(=O)c1cccc(-c2ccnc3c2CC(C(=O)NCc2ccc(F)c(F)c2)O3)c1", "note": "(configuration not stated)", "activity, negative = fluorescence increase": "-7.23%"}
{"smiles": "O=C(CSc1n[nH]c(-c2ccccn2)n1)Nc1ccc(Cl)cc1", "activity, negative = fluorescence increase": "3.07% [at 46.1 µM]"}
{"smiles": "O=C1/C(=C/c2ccc(N3CCCC3)cc2)NC(=S)N1C1CC1", "Potency": "3.66 µM (active)"}
{"smiles": "COc1ccc(COc2cc(-c3cccc(OC)c3)nc3ccc(NC(=O)C(C)C)cc23)cc1", "activity, negative = fluorescence increase": "-2.87%"}
{"smiles": "COc1ccc(C(=O)Nc2sc3c(c2C#N)CCN(C(C)=O)C3)cc1", "activity, negative = fluorescence increase": "-8.58%"}
{"smiles": "CCCCCCc1cc2cc(-c3nnc(-c4ccccc4)o3)c(=O)oc2cc1O", "Potency": "1.58 µM (active)"}
{"smiles": "CCC(C)Sc1ccc(-c2nc3cc(C)ccn3c2NC2CCCCC2)cc1", "note": "(configuration not stated)", "activity, negative = fluorescence increase": "-1.53% [at 46.1 µM]"}
{"smiles": "CCCC(=O)NC(c1ccc(OC)cc1)c1c(O)ccc2ccccc12", "note": "(configuration not stated)", "activity, negative = fluorescence increase": "-6.1%"}
{"smiles": "Cc1ccc2c(c1)sc(-c1ccc(N(C)C)cc1)[n+]2C", "Potency": "20.6 µM (active)"}
{"smiles": "Cc1cccc(CSc2nc(-c3cccs3)ccc2C#N)c1", "activity, negative = fluorescence increase": "-21.7% [at 46.1 µM]"}
{"smiles": "COc1ccc(NC(=O)C(NC(=O)/C=C\\c2ccc3c(c2)OCO3)c2ccccc2)cc1", "note": "(configuration not stated)", "activity, negative = fluorescence increase": "-4.24% [at 46.1 µM]"}
{"smiles": "Cc1cc(C)cc(Oc2nc(C(F)(F)F)nc3ccccc23)c1", "activity, negative = fluorescence increase": "-7.3%"}
{"smiles": "O=C(Nc1cc(=O)[nH]c(=O)[nH]1)c1cc(Cl)ccc1Cl", "activity, negative = fluorescence increase": "-6.68%"}
{"smiles": "O=C(Cn1ncc(Cl)c(Cl)c1=O)N1CCN(S(=O)(=O)c2ccc3ccccc3c2)CC1", "activity, negative = fluorescence increase": "-4.68%"}
{"smiles": "COc1cc(C(=O)Nc2ccc3c(c2)ncn3C)cc(OC)c1OC", "activity, negative = fluorescence increase": "-5.75%"}
{"smiles": "N#C/C(=C\\c1cccnc1)c1nc2ccccc2[nH]1", "activity, negative = fluorescence increase": "-5.97%"}
{"smiles": "CN(C)c1ccc(/C=C/c2ccnc3ccc(I)cc23)cc1", "Potency": "5.17 µM (active)"}
{"smiles": "Cc1ccc2c(c1C)NC(=O)CC(c1ccccc1O)=N2", "activity, negative = fluorescence increase": "3.28% [at 46.1 µM]"}
{"smiles": "Cc1ccc(O)c(NC(=O)c2cc(-c3ccccc3O)no2)c1", "Potency": "20.6 µM (active)"}
{"smiles": "CC(=O)c1c(C)oc2c1cc(NS(=O)(=O)c1ccc(Br)cc1)c1ccccc12", "activity, negative = fluorescence increase": "-5.41% [at 46.1 µM]"}
{"smiles": "COc1cc(/C=C2/SC(=S)N(CCC(=O)Nc3ccccc3)C2=O)cc(OC)c1OC", "Potency": "18.4 µM (active)"}
{"smiles": "Cc1ccccc1N1C(=O)c2cccc3c(N(C)CCO)ccc(c23)C1=O", "Potency": "20.6 µM (active)"}
{"smiles": "COc1ccc(OC)c(NCc2cccn2-c2nnc(N3CCC(C)CC3)s2)c1", "activity, negative = fluorescence increase": "-2.15% [at 46.1 µM]"}
{"smiles": "Nc1nn(-c2ccccc2)c(N)c1N=Nc1ccccc1", "activity, negative = fluorescence increase": "-22.3%"}
{"smiles": "C[C@@H]1O[C@@H](O[C@@H]2C(=O)c3c(O)cc(O)cc3O[C@H]2c2ccc(O)c(O)c2)[C@H](O)[C@H](O)[C@H]1O", "activity, negative = fluorescence increase": "-4.71%"}
{"smiles": "COc1ccc(/C=C2\\C(=O)NC(=S)N2C(=O)c2ccc(F)cc2)cc1", "Potency": "8.2 µM (active)"}
{"smiles": "O=C(CSc1nc(-c2ccco2)cc(C(F)(F)F)n1)Nc1cccnc1", "activity, negative = fluorescence increase": "1.16%"}
{"smiles": "O=C(/C=C/c1ccco1)NC(=S)Nc1ccc(N2CCCC2)cc1", "activity, negative = fluorescence increase": "-9.35%"}
{"smiles": "CCOc1ccccc1N1CC(c2nc3ccccc3n2Cc2c(C)cc(C)cc2C)CC1=O", "note": "(configuration not stated)", "activity, negative = fluorescence increase": "-1.13% [at 46.1 µM]"}
{"smiles": "CN(/N=C/c1ccc(N(C)C)cc1)C1=NS(=O)(=O)c2ccccc21", "Potency": "17.7 µM (active)"}
{"smiles": "COc1ccc(OC)c(-c2cc(-c3cccnc3)nc(N)c2C#N)c1", "activity, negative = fluorescence increase": "-1.36%"}
{"smiles": "COc1ccc(S(=O)(=O)Nc2cc(Sc3ncn[nH]3)c(O)c3ccccc23)cc1", "activity, negative = fluorescence increase": "-20.8%"}
{"smiles": "COc1cccc(Cn2c3ccc(NC(=O)CCc4ccc(F)cc4)cc3c(=O)n2C)c1", "activity, negative = fluorescence increase": "0.311%"}
{"smiles": "Cc1cc(N(C)C)c(C)cc1/C=C/c1ccnc2ccccc12", "Potency": "20.6 µM (active)"}
{"smiles": "Cc1cc2nc3s/c(=C/c4ccc(-c5ccccc5C(=O)O)o4)c(=O)n3c2cc1C", "Potency": "20.6 µM (active)"}
{"smiles": "N#Cc1c(Nc2ccccc2)[n+]([O-])c2ccc(Cl)cc2[n+]1[O-]", "activity, negative = fluorescence increase": "-9.86%"}
{"smiles": "CCOc1ccccc1Oc1nc(C)nc2c1oc1ccccc12", "activity, negative = fluorescence increase": "-1.4% [at 46.1 µM]"}
{"smiles": "CC(=O)c1sc2nc(-c3cccs3)cc(C(F)(F)F)c2c1N", "Potency": "7.31 µM (active)"}
{"smiles": "O=C1Nc2ccc(Br)cc2C12NNc1ccccc1O2", "note": "(configuration not stated)", "Potency": "17.7 µM (active)"}
{"smiles": "CN(C)c1ccc(/C=C2\\C(=N)N3N=C(CC(=O)N4CCCCC4)SC3=NC2=O)cc1", "Potency": "18.4 µM (active)"}
